Experimental data published in PubChem BioAssay (NCATS).
Records with an inconclusive call do not appear. Unmarked numbers belong to inactive results. The source made the active and inactive calls. The call rests on the fitted dose curve; in most records, active means well fitted inhibition curve with a large enough effect; inconclusive means small, poorly fitted or top-dose-only effect; inactive means flat fitted curve, though single readings scatter. Where a SMILES comes first, the peptide text is derived from it. The star is where a group is joined. Hexanoyl = CCCCCC(=O)*

assay: P-glycoprotein substrates identified in KB-8-5-11 adenocarcinoma cell line, qHTS therapeutic library screen (AID 1346987); details: KB-8-5-11 (P-gp overexpressing) viability, CellTiter-Glo, 72 h; series mostly up to 44.5 µM; activity change, negative = cytotoxicity: at the top concentration; further: nearly all actives have a fitted effect of over 65% in size
In short: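 In this qHTS, P-gp-rich KB-8-5-11 cells received library compounds across a concentration range. Viability was quantified by luminescence after 72 h at 37 degree C.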
On the % scale 0 is the no-effect control and ±100 the full control effect.

Compound	outcome	activity change, negative = cytotoxicity
OC[C@H]1O[C@@H](O[C@H]2[C@H](O)[C@@H](CO)O[C@@H](OCc3ccccc3)[C@@H]2O[C@@H]2OC[C@](O)(CO)[C@H]2O)[C@H](O)[C@@H](O)[C@@H]1O	inactive [at 17.3 µM]	–
CC1OC(O[C@@H]2[C@@H](O)[C@H](OC(=O)[C@]34CCC(C)(C)C[C@H]3C3=CCC5[C@@]6(C)CC[C@H](O[C@@H]7O[C@H](C(=O)O)[C@@H](O)[C@H](O[C@@H]8OC[C@@H](O)[C@H](O)[C@H]8O)[C@H]7O[C@@H]7O[C@H](CO)[C@H](O)[C@H](O)[C@H]7O)[C@@](C)(C=O)C6CC[C@@]5(C)[C@]3(C)C[C@H]4O)O[C@H](C)[C@@H]2OC2OC(C)C(OC3OCC(O)C(O)C3O)C(O)C2O)C(O)C(O)C1O (stereo partly drawn)	inactive [at 9.29 µM]	–
COC(=O)C1=CO[C@@H](O[C@@H]2O[C@H](CO)[C@@H](O)[C@H](O)[C@H]2O)[C@@H]2C(C)CC(=O)[C@]12O (stereo partly drawn)	–	2.76% [at 17.3 µM]
CSCC[C@H](NC(=O)[C@H](CO)NC(=O)[C@H](CCC(=O)O)NC(C)=O)C(=O)N[C@H](C=O)CC(=O)O (Ac-ESMD-aldehyde)	–	5.02% [at 9.29 µM]
COc1cc(C(CO)C(OC2OC(CO)C(O)C(O)C2O)c2ccc(O)c(OC)c2)ccc1O (stereo not drawn)	inactive [at 17.3 µM]	–
Cc1ccc(C)c(NC(=O)CNS(=O)(=O)c2ccc3[nH]c(=O)oc3c2)c1	–	3.66%
Cc1sc(C)c(C(=O)NC2(c3ccc(C(=O)O)cc3)CC2)c1Cc1ccc(C(F)(F)F)cc1	–	-2.04%
C[C@@H]1C(=O)O[C@H](C)[C@H]1C[C@@H](O)[C@](C)(O)[C@H]1CC[C@@]2(O)C3=CC(=O)[C@@H]4C[C@@H](O)[C@@H](O)C[C@]4(C)C3CC[C@]12C (stereo partly drawn)	–	-0.429% [at 17.3 µM]
C/C=C/C=C/C(O)=C1/C(=O)[C@]2(C)C3/C(=C(O)/C=C/C=C/C)C(=O)C4(C)C1[C@]1(C)O[C@@]4(O)[C@@]3(C)O[C@@]12O	inactive [at 17.3 µM]	–
COc1cc(O)cc(C)c1C(=O)O[C@H]1[C@@H](O)[C@@H](n2ccc(=O)[nH]c2=O)O[C@@H]1CO	inactive [at 17.3 µM]	–
CC1(C)CCC[C@@]2(C)[C@H]1[C@H](O)C=C(CO)[C@]2(O)CO	inactive	–
C[C@@H]1O[C@@H](OC2C(O[C@H]3[C@H](O[C@H]4CC[C@@]5(C)C(CC[C@]6(C)C5CC=C5C7CC(C)(C)CC(O)[C@]7(C)CC[C@]56C)C4(C)C)O[C@H](C(=O)O)[C@@H](O)[C@@H]3O)OC(CO)C(O)C2O)[C@H](O)[C@H](O)[C@H]1O (stereo partly drawn)	–	3.3% [at 9.29 µM]
C[C@@H]1C[C@@H](O)[C@@]23CO[C@]2(CO)CCC[C@@H]3[C@@]12C[C@@H](c1ccoc1)OC2=O	inactive	–
COc1cc(/C=C/C(=O)OC[C@H]2O[C@@H](OC3OC=C(C(=O)O)C4C(O)CC(C)(O)C34)[C@H](O)[C@@H](O)[C@@H]2O)cc(OC)c1O (stereo partly drawn)	inactive [at 17.3 µM]	–
Cc1c(NC(=O)N2CCOCC2)ccc2c1c1ccccc1n2C(C)C	–	4.12%
Cc1ccccc1-c1cc(N2CCN(C)CC2)ncc1N(C)C(=O)C(C)(C)c1cc(C(F)(F)F)cc(C(F)(F)F)c1	–	-18.5%
CCCCS(=O)(=O)NC(Cc1ccc(OCCCCC2CCNCC2)cc1)C(=O)O (stereo not drawn)	–	0.242%
COC(=O)[C@]1(C)CCC[C@@]2(C)C(=O)CC[C@H]3C(=O)C=C(CC[C@@H]21)C3O (stereo partly drawn)	–	9.87%
O=C(OCC(O)CO[C@@H]1O[C@H](C(=O)O)[C@@H](O)[C@H](O)[C@H]1O)c1ccccc1 (stereo partly drawn)	inactive	–

Compound	outcome	activity change, negative = cytotoxicity
COc1c2c(c(C)c3c1C(=O)OC3)OC1(C)CC(O)C34OC(OC)(CC(O)C3(C)C1C2)OC4(C)C (stereo not drawn)	inactive [at 17.3 µM]	–
C=C1C[C@@]2(O)O[C@@]3(C[C@H]2C(C)C)[C@@H](C)CC[C@@H]13	inactive	–
C/C=C(\C)C(=O)OC1C(C)C2(O)C3C=C(C)C(=O)C3CC(CO)=CC2C2C(C)(C)C12OC(C)=O (stereo not drawn)	–	-29.7% [at 17.3 µM]
COC(=O)C[C@H]1C(C)(C)[C@H](OC(=O)C(C)C)C2CC3=C4CC(=O)O[C@@H](c5ccoc5)[C@]4(C)CCC3[C@@]1(C)C2=O (stereo partly drawn)	–	-4.02% [at 17.3 µM]
Cc1nc(-c2cccnc2)sc1C(=O)Nc1ccccc1-c1cn2c(CN3CCOCC3)csc2n1	–	-7.98%
CC(O)C(O)/C=C/C=C/C(=O)O[C@@H]1C=C(C(=O)O)[C@](O)(CO)[C@@]2(C)CCCC(C)(C)[C@H]12 (stereo partly drawn)	–	2.09% [at 17.3 µM]
C=C1CC[C@@]2(OC1)O[C@H]1CC3[C@@H]4CC=C5C[C@H](O[C@H]6OC[C@@H](O)C(O)[C@@H]6O[C@@H]6O[C@@H](C)[C@H](O)[C@@H](O[C@@H]7O[C@H](CO)[C@@H](O)[C@H](O)[C@H]7O)[C@H]6O)C[C@@H](O)[C@]5(C)C4CC[C@]3(C)[C@H]1[C@@H]2C (stereo partly drawn)	–	2.38% [at 9.29 µM]
N#Cc1cc(-c2n[nH]c(-c3ccncc3)n2)ccn1	–	9.84%
CC(C)=CC[C@H]1O[C@]2(O)C([C@H]3CCC4[C@@]5(C)CC[C@H](O[C@@H]6O[C@H](CO)[C@H](O)[C@H](O[C@@H]7O[C@H](CO)[C@@H](O)[C@H](O)[C@H]7O)[C@H]6O[C@@H]6O[C@@H](C)[C@H](O)[C@@H](O)[C@H]6O)C(C)(C)C5CC[C@@]4(C)[C@]3(C)[C@H]2O)[C@@]1(C)O (stereo partly drawn)	–	9.26% [at 9.29 µM]
Cc1occc1C(=O)n1ccnc1	–	0.134%
COc1cc2c(cc1O)C(c1ccc(O)cc1)C(C)C(C)C2 (stereo not drawn)	–	-11.8%
CC(O)C(=O)/C=C/C=C/C(=O)OC1C=C2COC(=O)C2(O)C2(C)CCCC(C)(C)C12 (stereo not drawn)	inactive [at 17.3 µM]	–
CC(=O)OC(C)(C)/C=C/C(=O)[C@](C)(O)C1[C@H](O)C[C@@]2(C)[C@@H]3CC=C4[C@@H](C[C@H](O[C@@H]5O[C@H](CO)[C@@H](O)[C@H](O)[C@H]5O)C(=O)C4(C)C)[C@]3(C)C(=O)C[C@]12C (stereo partly drawn)	inactive [at 17.3 µM]	–
CS(=O)(=O)c1ccccc1N1CCN(c2nc3c(c(=O)[nH]2)CSCC3)CC1	–	5.4%
COc1cc(C(O)C2COC(c3ccc(OC4OC(CO)C(O)C(O)C4O)c(OC)c3)C2CO)ccc1O (stereo not drawn)	–	7.77% [at 17.3 µM]
CC1=C2CC(=O)C(C)CC/C=C(\C)CC2OC1=O (stereo not drawn)	inactive	–
CCCCCC(=O)N1CCC[C@H]1C(=O)N[C@@H](Cc1ccc(O)cc1)C(=O)OC (Hexanoyl-Pro-Tyr-OMe)	–	-8.17%
C=CC(C)(O)CC/C=C(\C)COC1O[C@H](CO)[C@@H](O)[C@H](O)[C@H]1O (stereo partly drawn)	–	-4.9%
COc1cc(C)c(C(=O)OC2C(C)OC(OC3CCC(C)C4C3C=C(C)C3/C(C)=C\CC/C(C)=C/C5(C)C=C(C(=O)O)C(C)CC56OC(=O)/C(=C(\O)C34C)C6=O)C(O)C2O)c(OC)c1 (stereo not drawn)	–	8.21% [at 9.29 µM]
